Assay [1] can be described thus: qHTS of pediatric cancer cell lines to identify multiple opportunities for drug repurposing: Primary screen for TC32 cells (AID 1347089). Further: nearly all actives have a fitted effect of over 60% in size. Particulars: TC32 Ewing sarcoma viability, CellTiter-Glo luminescence, 48 h; series mostly up to 45.8 µM. The procedure, abridged: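 Luminescent CellTiter-Glo read-out of metabolically active TC32 cells after 48 h compound exposure. Primary: MIPE 11-point, 0.78 nM–46 µM; NPC 8-point, 0.59 nM–46 µM. Confirmatory: 11-point dilutions.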
For orientation: qHTS replaces the single test concentration by a dilution series.

Assay [2] in a line: qHTS of pediatric cancer cell lines to identify multiple opportunities for drug repurposing: Primary screen for SJ-GBM2 cells (AID 1347091). Particulars: SJ-GBM2 viability, CellTiter-Glo luminescence, 48 h; series mostly up to 46 µM. An outline of the steps: (§1)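 Viability measured as metabolically active cells via CellTiter-Glo luminescence following 48 hours of compound exposure, 11-point dilutions in confirmatory testing. 500-1,000 cells/well plated 5 hours before dosing; controls were DMSO and 2.3 µM bortezomib.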

Assay [3] is described as follows: qHTS of pediatric cancer cell lines to identify multiple opportunities for drug repurposing: Primary screen for A673 cells (AID 1347092). Further: nearly all actives have a fitted effect of over 45% in size. To be noted: A673 Ewing sarcoma viability, CellTiter-Glo ATP luminescence, 48 h; series mostly up to 46 µM. An outline of the steps: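 A673 cells (500-1,000 cells/well in growth media) were pre-incubated 5 h at 37 degrees C, then exposed to compounds for 48 h. Viability was read as CellTiter-Glo luminescence; concentration-response curves came directly from the primary screen.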

Assay [4] in a line: qHTS of pediatric cancer cell lines to identify multiple opportunities for drug repurposing: Primary screen for SK-N-MC cells (AID 1347093). Particulars: SK-N-MC viability, CellTiter-Glo luminescence, 48 h; series mostly up to 46 µM. The procedure, abridged:
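Metabolically active cells were quantified by ATP-dependent luminescence (CellTiter-Glo, 15 min at room temperature) following 48 h treatment. Cells had been plated at 500-1,000 per well and settled for 5 h beforehand.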

Assay [5] can be described thus: qHTS of pediatric cancer cell lines to identify multiple opportunities for drug repurposing: Primary screen for BT-37 cells (AID 1347094). To be noted: BT-37 viability, CellTiter-Glo luminescence, 48 h; series mostly up to 57.3 µM. The procedure, abridged:
(§2)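 Viability was measured as metabolically active cells after 48 hours of treatment, read by CellTiter-Glo luminescence. Compounds were tested at multiple final concentrations, giving concentration-response curves.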

Assay [6] is described as follows: qHTS of pediatric cancer cell lines to identify multiple opportunities for drug repurposing: Primary screen for NB-EBc1 cells (AID 1347095). Particulars: NB-EBc1 neuroblastoma viability, CellTiter-Glo luminescence, 48 h; series mostly up to 46 µM. An outline of the steps:
as §2

Assay [7] in a line: qHTS of pediatric cancer cell lines to identify multiple opportunities for drug repurposing: Primary screen for U-2 OS cells (AID 1347096). Further: nearly all actives have a fitted effect of over 50% in size. To be noted: U-2 OS viability, CellTiter-Glo luminescence, 48 h; series mostly up to 46 µM. An outline of the steps:
(§3)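 Viability after 48 h compound treatment at 37C, 500-1,000 cells/well, read as ATP luminescence with CellTiter-Glo. Primary screens used 11-point (MIPE, 0.78 nM-46 µM) or 8-point (NPC, 0.59 nM-46 µM) final concentrations; follow-up screens used 11-point dilutions.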

A short description of assay [8]: qHTS of pediatric cancer cell lines to identify multiple opportunities for drug repurposing: Primary screen for SK-N-SH cells (AID 1347098). Further: nearly all actives have a fitted effect of over 65% in size. Particulars: SK-N-SH viability, CellTiter-Glo luminescence, 48 h; series mostly up to 57 µM. An outline of the steps:
(§4)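 Cells (500-1,000/well) rested 5 h, then received compounds for 48 h; metabolically active cells were measured by CellTiter-Glo luminescence. Final concentrations spanned up to 46 µM (MIPE, 11-point) or 0.59 nM-46 µM (NPC, 8-point) in primary screens, 11-point in follow-ups.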

A short description of assay [9]: qHTS of pediatric cancer cell lines to identify multiple opportunities for drug repurposing: Primary screen for NB1643 cells (AID 1347099). Further: nearly all actives have a fitted effect of over 50% in size. Particulars: NB1643 neuroblastoma viability, CellTiter-Glo luminescence, 48 h; series mostly up to 46 µM. An outline of the steps: as §2
Assay [10] can be described thus: qHTS of pediatric cancer cell lines to identify multiple opportunities for drug repurposing: Primary screen for LAN-5 cells (AID 1347100). To be noted: LAN-5 neuroblastoma viability, CellTiter-Glo luminescence, 48 h; series mostly up to 46 µM. An outline of the steps:
as §3

Assay [11] can be described thus: qHTS of pediatric cancer cell lines to identify multiple opportunities for drug repurposing: Primary screen for Rh18 cells (AID 1347102). Further: nearly all actives have a fitted effect of over 65% in size. Particulars: Rh18 rhabdomyosarcoma viability, CellTiter-Glo luminescence, 48 h; series mostly up to 46 µM. An outline of the steps: as §3
Assay [12] can be described thus: qHTS of pediatric cancer cell lines to identify multiple opportunities for drug repurposing: Primary screen for DAOY cells (AID 1347090). Further: nearly all actives have a fitted effect of over 55% in size. To be noted: DAOY medulloblastoma viability, CellTiter-Glo luminescence, 48 h; series mostly up to 46 µM. The procedure, abridged: as §1
Assay [13] can be described thus: qHTS of pediatric cancer cell lines to identify multiple opportunities for drug repurposing: Primary screen for Saos-2 cells (AID 1347097). Further: nearly all actives have a fitted effect of over 40% in size. To be noted: Saos-2 viability, CellTiter-Glo ATP luminescence, 48 h; series mostly up to 46 µM. The procedure, abridged:
as §2

Assay [14] is described as follows: qHTS of pediatric cancer cell lines to identify multiple opportunities for drug repurposing: Primary screen for BT-12 cells (AID 1347101). Further: nearly all actives have a fitted effect of over 25% in size. To be noted: BT-12 viability, CellTiter-Glo luminescence, 48 h; series mostly up to 57.3 µM. The procedure, abridged:
as §4

Assay [15] can be described thus: qHTS of pediatric cancer cell lines to identify multiple opportunities for drug repurposing: Primary screen for OHS-50 cells (AID 1347103). Further: nearly all actives have a fitted effect of over 40% in size. To be noted: OHS-50 osteosarcoma viability, CellTiter-Glo luminescence, 48 h; series mostly up to 57.3 µM. An outline of the steps:
as §4

Drawing on PubChem BioAssay (NCATS), this text covers Potency for 9 compounds.

Results filed as inconclusive are left out. Active and inactive are the calls of the source. The call rests on the fitted dose curve; in most records, active means well fitted curve in the direction sought with a large enough effect; inconclusive means small, poorly fitted or top-dose-only effect, or another doubt; inactive means no such curve, though single readings can be large; an effect the other way counts as inactive or inconclusive.
Potency means the concentration at half of the fitted maximal effect.

As for `CCCCCOc1ccc(C2SC(=O)NC2=O)cc1OCC` (stereo not given), the Potency result in [1], in assay [2], in [3], in [4], in [5] and in assay [6] was “inactive” throughout. For the same compound, the Potency result in assay [7], in assay [8], in assay [9], in assay [10] and in [11] was “inactive” throughout.
Take `CCCCCCCCCCCCCCCC[n+]1ccccc1`: the Potency in assay [12] is 16.8 µM (active); in [3] it was 1.68 µM (active); in assay [4], 5.31 µM (active); in assay [5], 15.5 µM (active); in assay [6], 18.8 µM (active); in assay [7], 21.1 µM (active). Besides, the Potency in assay [13] is 15 µM (active); in [8] it was 7.7 µM (active); in assay [10], 13.3 µM (active); in [14] it was 6.92 µM (active); in assay [11], 7.5 µM (active); in [15] it was 2.46 µM (active). Besides, the Potency entry in assay [9] was “inactive”.
In the case of `CC(=O)Nc1ccn(C2COC(COC(=O)c3ccccc3)O2)c(=O)n1` (stereo not given), the Potency entry in assay [12], in assay [2], in assay [7], in assay [13] and in [11] was “inactive” throughout. Further, the figures for the Potency in [4] and in [6] were 0.75 µM (active) and 2.37 µM (active), respectively.
For the compound `O=C1NC2CCCCN2C12CCN(CCCN1c3ccccc3CCc3ccc(Cl)cc31)CC2` (stereo not given), the Potency entry in assay [1] is “inactive”. The Potency in assay [2] is 23.7 µM (active); in [4] it was 16.8 µM (active); in assay [5], 30.9 µM (active); in assay [13], 23.7 µM (active); in [8], 27.3 µM (active); in [14] it was 15.5 µM (active). Further, the Potency in assay [15] is 27.6 µM (active).
Turning to `CC(C)=CCNc1ncnc2c1ncn2[C@@H]1O[C@H](CO)[C@@H](O)[C@H]1O`, the Potency in assay [1] is 5.92 µM (active); in assay [3] it was 2.66 µM (active); in [4], 3.76 µM (active); in [5], 6.17 µM (active); in assay [7], 21.1 µM (active); in [8], 5.45 µM (active). Also, the Potency is 5.31 µM (active) in assay [9], 5.96 µM (active) in [10] and 2.66 µM (active) in assay [11].
`c1ccc2c(c1)CCc1ccccc1N2`: the Potency entry in assay [12], in [2], in [3], in assay [4], in assay [5] and in assay [6] was “inactive” in each case. In addition, the Potency entry in assay [7], in assay [8], in assay [9], in [10], in assay [14] and in assay [11] was “inactive” throughout.
On to `COC(=O)[C@H]1[C@H]2C[C@@H]3c4[nH]c5cc(OC)ccc5c4CCN3C[C@H]2C[C@@H](OC(=O)/C=C/c2ccc(O)c(OC)c2)[C@@H]1OC`, for which the Potency result in assay [1] and in assay [12] was “inactive” each time. Further, the Potency in [4] was 5.96 µM (active); in assay [13] it was 16.8 µM (active); in [8] it was 21.7 µM (active); in assay [10], 21.1 µM (active); in [15], 34.7 µM (active).
As to `CC(C)Cc1ccc(C(C)C(=O)OCc2ccccn2)cc1` (stereo not given), the Potency entry in assay [1], in assay [12], in [2], in [5], in assay [6] and in assay [7] was “inactive” each time. Also, the Potency entry in assay [13], in assay [8], in [9], in assay [10], in [14] and in [11] was “inactive” each time.
With `COc1ccc(-n2nc(CCC(=O)N(C)O)cc2-c2ccc(Cl)cc2)cc1`, the values for the Potency in assay [1], in assay [4] and in assay [6] were 16.7 µM (active), 23.7 µM (active) and 21.1 µM (active), respectively. For the same compound, the Potency result in assay [7], in [9] and in assay [11] was “inactive” in each case.
